Measured values: PubChem BioAssay (NCI)
The panel holds about 83,000 compounds, 20% with a hit somewhere; the sample as a whole holds those more often.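 Single-concentration screen, 48 h exposure, 96-well plates. Endpoint: percent growth. Below 10 = active.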 The source made the active and inactive calls.

Tested on: SNB-75 CNS
Test: NCI-60 one-dose screen, 48 h (100 = growth as untreated, 0 = no growth, -100 = all killed)
Conditions: 10 µM unless noted

SMILES | growth
Cc1ccc2c(C(C[N+](=O)[O-])c3ccco3)c(-c3ccccc3)[nH]c2c1 (centres undefined) | -5.04% (active)
NC(=O)c1cc(Br)ccc1NC(=O)/C=C/c1ccccc1 | -7.05% (active)
O=C1c2cccc3cccc(c23)C(=O)N1CCCCN1CCN(CCCCOc2ccc(-c3nc4ccc(N5CCOCC5)cc4[nH]3)cc2)CC1 | 84.8% (inactive)
Cc1cc(C)nc(SC2=C(Nc3cccc(Cl)c3)C(=O)N(Cc3ccccc3)C2=O)n1 | 58.5% [30 µM] (inactive)
CN(C)C(=S)N=Nc1c(O)[nH]c2ccccc12 | 48.4% (inactive)
O=C1/C(=C/c2ccc3c(c2)OCO3)SC(=S)N1CCc1ccc(O)cc1 | 83.7% (inactive)
N#Cc1cnn(-c2nc3c(Cl)cccc3s2)c1N | 77.7% (inactive)
Nc1ccn(-c2ccc(Br)cc2)c(=O)n1 | 76.7% (inactive)
Cc1ccc(C2=NN3C(C2)c2cc(Br)ccc2OC32CCN(Cc3ccccc3)CC2)o1 (centres undefined) | 79% (inactive)
COc1ccc(C(=O)COc2ccc(/C=C3\COc4ccc(OC)cc4C3=O)cc2)cc1 | 91.7% (inactive)
CCN(CC)c1ccc(-c2cc(-c3cc(OC)c(OC)c(OC)c3)nc(N3CCOCC3)c2C#N)cc1 | 29.8% (inactive)
Cn1cc(-c2nonc2-c2cn(C)c3ccc(F)cc23)c2ccccc21 | -17.9% (active)
COc1ccc(C(=O)COc2cccc(/C=C3\CSc4ccccc4C3=O)c2)cc1 | 91.6% (inactive)
CCn1c(Cc2ccccc2Nc2c(Cl)cccc2Cl)nnc1SCC(=O)NN1C(=O)/C(=C/c2cc(OC)c(O)c(OC)c2)SC1=S | 2.65% (active)
